The list is not random: actives were taken first. Their share in the collection is about 3%.
HIF-2a block – inhibitors of HIF-2a; 786-0 RCC cells HIF-2a reporter, luciferase luminescence, overnight; inhibition, % at 18.8 µM; hit rate 0.72% among 360,000;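 active = inhibition of the luminescence signal of 40% or more relative to plate controls, in a single-dose primary screen at 18.75 µM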
LMP1 NFkB inh – inhibitors of Epstein-Barr LMP1-induced NF-kappaB reporter | LMP1-induced NF-kappaB luciferase reporter cells, luminescence | inhibition, % at 12.5 µM | hit rate 0.69% among 350,000 | AID 504558; in the data active = inhibition above about 41%;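 also: 0% = neutral control wells and 100% = reference inhibitor control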
CF NFkB block – blocks PAF-induced NF-kB reporter in cystic fibrosis cells. KKLEB NF-kB-GFP reporter, GFP fluorescence overnight. inhibition, % at 5 µM. hit rate 0.86% among 360,000;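 active = at least 50% inhibition at 5 µM, scaled per plate between neutral and stimulator controls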;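 also: PAF is a Pseudomonas aeruginosa culture filtrate used as stimulus; plate controls were PAF-stimulated DMSO wells for no effect and unstimulated DMSO wells for full effect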
Peg3 prom inh – Peg3 promoter activity inhibition. HeLa PEG-Prom luciferase reporter, luminescence, overnight. inhibition, % at 20 µM. hit rate 1.7% among 360,000. AID 588405;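 active = inhibition of at least 50% at 20 µM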
KKLEB tox – reduces viability of KKLEB cystic fibrosis airway cells. KKLEB CF airway cells viability, ATPlite luminescence, overnight; stronger effect = lower value; cells stimulated with P. aeruginosa culture filtrate. activity change (cytotoxicity), % at 5 µM. hit rate 0.36% among 360,000. AID 602141;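 active = corrected activity change at or below -50% at 5 µM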
MITF TRPM1 inh – inhibitors of MITF-driven TRPM1 promoter in melanoma cells; inhibition, % at 12.5 µM; SK-MEL-5 TRPM1 promoter luciferase, 24 h; hit rate 0.83% among 330,000;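 active = mean inhibition across replicates of 60% or more, whatever share of single replicates reaches that level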
The depositor's hits bear a star; · = not tested or not shown.

SMILES | HIF-2a block | LMP1 NFkB inh | CF NFkB block | Peg3 prom inh | KKLEB tox | MITF TRPM1 inh
Cc1c(C(=O)NCc2ccc(C(C)C)cc2)sc(=O)n1Cc1cccc(F)c1 | 13.8 | · | -2.6 | 10.3 | 3.6 | ·
C=CCOC(=O)C1=C(C)N(C)C(=O)NC1c1cc2c(cc1Br)OCO2 (stereo not drawn) | 24.2 | -18.1 | -4.3 | 66.8* | 3.2 | -2.1
COc1cc2sc(-c3ccccc3OC)c(-c3ccc(OCCN4CCCCC4)cc3)c2cc1OC | 19.1 | -27.1 | 18.7 | 89.4* | -29.5 | 24.7
COc1ccc(C(C(=O)NC2CCCCC2)N(C(=O)c2cccs2)c2ccc3c(c2)OCO3)cc1 (stereo not drawn) | -7.2 | -0.6 | 47.1 | 11.0 | -70.5* | 4.5
CCCC(=O)N1CCC1(C)C(=O)Nc1ccc2scnc2c1 (stereo not drawn) | -33.1 | · | 1.4 | -12.9 | 5.2 | ·
CN(C)CCCN1c2ccc3ccccc3c2Sc2cccc(Cl)c21 | -70.2 | -12.4 | 0.2 | 44.1 | -2.0 | -6.5
O=C(CCCN1C(=O)/C(=C/c2ccccc2Cl)SC1=S)Nc1cccnc1 | -0.2 | 58.4* | -10.5 | 71.3* | 6.0 | 4.7
N#Cc1cccc(NC(=O)c2cc(C3CCCCN3C(=O)c3ccc4c(c3)CCO4)on2)c1 (stereo not drawn) | 8.0 | · | -10.3 | 7.5 | 16.9 | ·
CCOC(=O)c1c(CSC(=N)N)n(C)c2cc(Br)c(OC(C)=O)cc12 | 3.1 | -45.6 | 0.0 | -6.8 | 26.8 | 19.4
CCCCC(CC)C(=O)O (stereo not drawn) | -4.0 | 2.4 | 12.2 | -9.2 | -9.8 | ·
CN1CCN(Cc2nc3ccccc3c(=O)n2Cc2nc(-c3cccc([N+](=O)[O-])c3)cs2)CC1 | -14.3 | 8.8 | -13.4 | 50.1* | -6.8 | 29.3
COc1ccc(CC(N)c2csc(NC(=O)NCCc3ccc(OC)c(OC)c3)n2)cc1 (stereo not drawn) | -2.4 | · | 11.3 | 3.3 | -7.0 | ·
CC1=C(C(=O)Nc2cccnc2)C(c2cccnc2)n2nc(-c3cccs3)nc2N1 (stereo not drawn) | 16.0 | 2.9 | 4.7 | 1.4 | 0.6 | 13.0
COc1ccc(OCCN2CCC(C(=O)NC(C)c3cccc4ccccc34)CC2)cc1 (stereo not drawn) | 3.2 | · | -20.8 | 0.9 | -6.3 | ·
Clc1ccc(OCCCNCc2ccccc2)c2ccccc12 | -4.6 | -1.3 | 43.0 | 93.0* | -53.2* | 6.1
O=C(NCC1OCCc2ccccc21)c1ccc(NC(=O)c2ccc(Cl)cc2)cc1 (stereo not drawn) | 6.5 | 20.9 | -9.8 | 33.2 | 0.5 | 69.2*
CCOC(=O)CSC1=NC(=O)/C(=C\c2ccc(OC(C)=O)cc2)S1 | 18.6 | -27.8 | 0.4 | 53.4* | 1.0 | 78.7*
COc1ccc2nc(Cl)cc(Cl)c2c1 | 13.9 | 11.0 | -1.3 | -6.8 | -9.0 | -5.5
O=C(COc1ccc(S(=O)(=O)N2CCOCC2)cc1Cl)NCc1ccc2c(c1)OCO2 | 14.3 | 9.4 | 7.4 | 9.2 | 3.2 | ·
COc1ccc(C(=O)N2CC(=O)Nc3ccccc32)cc1S(=O)(=O)N1CCCC1 | 12.9 | 43.2* | 6.5 | 6.3 | -2.7 | -12.1
CCOc1ccc(/C=C2\SC(=S)N(CCC(=O)O)C2=O)cc1 | 90.5* | 47.4* | 7.8 | 24.1 | 0.2 | 84.8*
COc1ccccc1CNC(=O)C[C@H]1CC[C@@H]2[C@H](COC[C@H](O)CN2Cc2ccc3c(c2)OCO3)O1 | 5.6 | · | · | · | · | ·
OC(c1ccc(Cl)cc1)c1ncc(-c2ccccc2F)[nH]1 (stereo not drawn) | -169.5 | · | 10.9 | -118.3 | -6.6 | ·
Cc1cc(C=C2C(=O)c3ccccc3C2=O)c(C)n1-c1cccc(C(=O)O)c1 | -59.1 | 0.0 | -6.2 | -65.9 | -6.0 | -3.6
COC(=O)[C@]12CCCCC=C1N(Cc1ccccc1)C(=O)[C@H](CC(=O)NCCc1ccccc1OC)C2 | -18.9 | · | · | · | · | ·
COC(C(=O)C(O)C(C)O)C1Cc2cc3cc(OC4CC(OC5CC(O)C(O)C(C)O5)C(O)C(C)O4)c(C)c(O)c3c(O)c2C(=O)C1OC1CC(OC2CC(OC3CC(O)C(OC)C(C)O3)C(O)C(C)O2)C(O)C(C)O1 (stereo not drawn) | -29.7 | 79.8* | 90.4* | 99.7* | -33.8 | 56.2
Cc1[nH]n(-c2ccc(Br)cc2)c(=O)c1/C=N/NC(=O)c1ccccc1 | -143.3 | 46.6* | 27.4 | -34.6 | -8.3 | 23.7
NS(=O)(=O)c1ccc(CCNCc2ccccc2OCc2ccc(Cl)cc2)cc1 | -2.1 | -8.0 | 14.3 | 86.8* | -0.4 | 2.6
